This is a sample that favours compounds with a hit; in the whole collection about 2.2% have one here.
GALK inh – qHTS Assay for Inhibitors of Human Galactokinase (GALK) | P51570 | Purified GALK, Kinase-Glo residual ATP luminescence | Potency, µM (top dose mostly 57.5 µM), without a hit: top-dose activity change, negative = inhibition, usual class: inhibitors | 270,000 tested, 0.007% active | AID 1868, 2009; note: potency is the fitted concentration of half-maximal effect; % is set by controls: 0 for no effect and ±100 for the full control effect
Target sequence (P51570 whole entry, looked up): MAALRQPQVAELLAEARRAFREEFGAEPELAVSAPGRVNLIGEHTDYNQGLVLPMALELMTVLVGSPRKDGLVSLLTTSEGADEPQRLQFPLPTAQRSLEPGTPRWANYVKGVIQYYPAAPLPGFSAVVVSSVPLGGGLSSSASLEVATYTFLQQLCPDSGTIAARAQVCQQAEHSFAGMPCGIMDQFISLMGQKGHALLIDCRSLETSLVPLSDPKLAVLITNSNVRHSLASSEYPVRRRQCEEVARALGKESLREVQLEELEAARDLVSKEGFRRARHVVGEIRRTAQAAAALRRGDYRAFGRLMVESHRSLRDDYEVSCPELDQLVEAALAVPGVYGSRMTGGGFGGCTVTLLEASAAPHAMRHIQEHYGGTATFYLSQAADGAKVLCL
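GALK at 5 nM final was combined with compound, 35 uM ATP and 100 uM galactose in HEPES pH8.0 with MgCl2 and DTT. The reaction ran one hour at room temperature before luminescent ATP detection.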
Nrf2 ARE act – qHTS of Nrf2 Activators; AREc32 ARE-luciferase reporter (MCF7-derived line), luminescence, 24 h; Potency, µM (doses to about 46.1 µM), for the others: top-dose activation, actives largely listed as activators; 410,000 tested, 0.31% active; note: potency is the fitted concentration of half-maximal effect; % of control where 0% means no effect; nearly all actives have a fitted effect of over 65% in size
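Each well held 1000 AREc32 cells, which were incubated with compound for 24 hr at 37 deg C after overnight attachment, and ARE reporter activity was quantified by firefly luciferase luminescence.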
Nrf2 block – Nrf2 qHTS screen for inhibitors; A549 ARE-Fluc reporter, luciferase luminescence, 18-24 h; Potency, µM (doses to about 46 µM), for inactives: at the highest dose activity change, negative = inhibition, most hits filed as inhibitors; 360,000 tested, 2.1% active; note: potency is the fitted concentration of half-maximal effect; % is set by controls: 0 for no effect and ±100 for the full control effect; nearly all actives have a fitted effect of over 60% in size
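Reporter: ARE-Fluc in A549. Exposure: 18-24 h, 37 °C, 5% CO2, 5% FBS OPTI-MEM. Readouts: fluorescent cytotoxicity (CellTiter-Fluor), then luminescent Nrf2 signal after BugLite.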
PI4K2A block – qHTS for small molecular inhibitors of PI4K2A; purified PI4K2A, ADP-Glo luminescence, 1 h; active compounds read low; activity change, negative = inhibition, % at 76.9 µM; 420,000 tested, 0.13% active; AID 1346378, 2018; in the data active = activity change below about -50%; inconclusive = mostly about -30% to -49%;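 note: -100% = wells without enzyme as full effect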
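In this quantitative HTS, ADP production by PI4K2A was quantified luminescently after 1 h at ambient temperature; 100 microM adenosine served as plate-quality control.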
miR-21 reporter – qHTS Assay for Modulators of miRNAs and/orActivators of miR-21; HeLa miR-21 FLuc reporter, luciferase, 48 h; Potency, µM (series often up to 38.3 µM), inactives show at the top dose activity change, positive = activation, most hits filed as activators; 340,000 tested, under 10 active;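 note: % of control where 0% means no effect; miR-21 action dims this reporter so a rising signal means less miR-21 action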
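HeLa cells stably expressing CMV-driven firefly luciferase with a downstream miR-21 binding sequence, endogenously expressing miR-21, were treated with titrations (up to about 40uM final) for 48 hours at 37 degree Celsius. Luciferase luminescence was read after lysis.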
A549 tox – Nrf2 qHTS screen for inhibitors: counterscreen for cytotoxicity; Potency, µM (titrated, usually from 46 µM), without a hit: at the top dose activity change, negative = cytotoxicity, actives largely listed as inhibitors; A549 ARE-Fluc cells, CellTiter-Fluor viability, 18-24 h; 390,000 tested, 0.16% active; note: potency is the fitted concentration of half-maximal effect; % is set by controls: 0 for no effect and ±100 for the full control effect
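Cytotoxicity counterscreen: CellTiter-Fluor fluorescence was measured in A549 ARE_Fluc cells after 18-24 h of compound exposure in a concentration series. The subsequent BugLite luminescent read reports ARE-luciferase activity.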
* = called active by the depositor. Unless noted, calls come from the whole dose curve; as a rule, active = well fitted curve in the direction sought with a large enough effect; inconclusive = small, poorly fitted or top-dose-only effect, or another doubt; inactive = no such curve, though single readings can be large; an effect the other way counts as inactive or inconclusive.

What do the screens show for `C[C@@H]1C[C@H]2[C@@H]3C[C@H](F)C4=CC(=O)C=C[C@]4(C)[C@@]3(F)[C@@H](O)C[C@]2(C)[C@@]1(O)C(=O)CO`?
GALK inh: 8%; Nrf2 ARE act: 0%; Nrf2 block: inconclusive; PI4K2A block: -3; miR-21 reporter: -27%; A549 tox: -6%

What do the screens show for `S=c1[nH]nc(-c2cc(-c3ccccc3)n[nH]2)n1/N=C/c1cccc2ccccc12`?
PI4K2A block: 112

What do the screens show for `C[C@H]1/C=C/CC(=O)N[C@@H](c2ccc3ccccc3c2)[C@@H](C)/C=C/CC(=O)N[C@H]1c1ccc2ccccc2c1`?
PI4K2A block: -1

What do the screens show for `O=c1c2c(C(F)(F)F)cc(C(F)(F)F)nc2[nH]n1-c1ccccc1`?
GALK inh: 0%; Nrf2 ARE act: -1%; Nrf2 block: -10%; PI4K2A block: -7; miR-21 reporter: 6%; A549 tox: -13%

What do the screens show for `CSCCCNC(=O)c1oc(=O)c2ccccc2c1-c1ccc(C)cc1`?
PI4K2A block: -2

What do the screens show for `CCOC(=O)N1CCN(C(=O)c2ccc3nc(SCc4ccc(F)cc4)n(C)c3c2)CC1`?
GALK inh: 9%; Nrf2 ARE act: 3%; Nrf2 block: 16µM*; PI4K2A block: -4; miR-21 reporter: 10%; A549 tox: -4%

What do the screens show for `COc1ccc(/C(C)=N/NC(=O)c2nnn(-c3nonc3N)c2CN(C)c2ccccc2)cc1`?
GALK inh: -6%; Nrf2 ARE act: 0%; Nrf2 block: 16µM*; PI4K2A block: -2; miR-21 reporter: -4%; A549 tox: -13%

How did Cc1ccc(O)c(NC(=O)c2cc(C)no2)c1 do in these assays?
GALK inh: -2%; Nrf2 ARE act: 13µM*; Nrf2 block: inconclusive; PI4K2A block: 0; miR-21 reporter: -2%; A549 tox: 1%

Results for O=C(COC(=O)c1ccc2c(c1)S(=O)(=O)c1ccccc1C2=O)NC1CC1 ?
GALK inh: 15%; Nrf2 ARE act: -1%; Nrf2 block: -5%; PI4K2A block: 0; miR-21 reporter: -1%; A549 tox: 5%

What do the screens show for `CC1(c2ccccc2)O[C@@H]2C[C@H]3[C@@H]4CCC5=CC(=O)C=C[C@]5(C)[C@@]4(F)[C@@H](O)C[C@]3(C)[C@]2(C(=O)CO)O1` (stereo partly specified)?
GALK inh: -3%; Nrf2 ARE act: 3%; Nrf2 block: 0.026µM*; PI4K2A block: -1; miR-21 reporter: -4%; A549 tox: -5%

Results for Cc1cccc(C(=O)Nc2nc3ncccn3c2-c2ccc(F)cc2)c1 ?
PI4K2A block: 1

How did C=CCNc1nc2c(c(=O)n(C)c(=O)n2C)n1CCCCCC do in these assays?
GALK inh: 0%; Nrf2 ARE act: 3%; Nrf2 block: 4.1µM*; PI4K2A block: -4; miR-21 reporter: 16%; A549 tox: -22%

Results for COc1cc(-n2c(C)nc3cc(C(=O)N4CC(C)CC(C)C4)ccc32)cc(OC)c1OC (stereo unspecified) ?
PI4K2A block: -1

How did c1cnc2c(c1)ccc1cccnc12 do in these assays?
GALK inh: 0%; Nrf2 ARE act: 10%; Nrf2 block: 5.8µM*; PI4K2A block: -1; miR-21 reporter: 24%; A549 tox: inconclusive

Results for CC1CCC(NC(=O)c2ccc3c(c2)S(=O)(=O)c2ccccc2C3=O)CC1 (stereo unspecified) ?
Nrf2 ARE act: 4%; Nrf2 block: 16µM*; PI4K2A block: 0; A549 tox: -13%

Results for Cc1ccc(C(=O)N2CCC(C(=O)c3ccc(F)cc3)CC2)cc1 ?
Nrf2 ARE act: 3%; Nrf2 block: inconclusive; PI4K2A block: -2; A549 tox: 4%

What do the screens show for `COc1cc(NC(=O)COc2cccc3c2OC(C)(C)C3)cc(OC)c1OC`?
Nrf2 ARE act: 0%; Nrf2 block: 10µM*; PI4K2A block: 1; A549 tox: -13%

What do the screens show for `COc1ccccc1NC(=O)Nc1nc(CC(=O)N2CCN(c3ccccc3)CC2)cs1`?
Nrf2 ARE act: 2%; Nrf2 block: 7.3µM*; PI4K2A block: -2; A549 tox: -15%

How did COc1ccc(CN(CC#Cc2ccc(C)cc2)C(N)=NC(=O)CCc2ccccc2)c(OC)c1 do in these assays?
PI4K2A block: -3

What do the screens show for `O=C1CCc2cc(S(=O)(=O)Nc3ccc(Cl)c(Cl)c3)ccc2N1`?
Nrf2 block: 3%; A549 tox: inconclusive

What do the screens show for `CC(=O)OCC(=O)[C@@]1(OC(C)=O)[C@@H](C)C[C@H]2[C@@H]3C[C@H](F)C4=CC(=O)C=C[C@]4(C)[C@@]3(F)[C@@H](O)C[C@@]21C`?
GALK inh: 0%; Nrf2 ARE act: 2%; Nrf2 block: 0.0092µM*; PI4K2A block: -3; miR-21 reporter: -25%; A549 tox: 5%

Results for COC(=O)COc1ccc(-c2nccc(-c3ccccn3)n2)cc1 ?
GALK inh: -3%; Nrf2 ARE act: -2%; Nrf2 block: 7.3µM*; PI4K2A block: 0; miR-21 reporter: 25%; A549 tox: -8%

How did Cc1oc2c(CN(C)C)c(O)ccc2c(=O)c1-c1ccc2ccccc2n1 do in these assays?
GALK inh: 1%; Nrf2 ARE act: 0%; Nrf2 block: 1%; PI4K2A block: 0; miR-21 reporter: -1%; A549 tox: 13%

What do the screens show for `CC1=C(C#N)C(c2ccccc2)C2=C(N1)c1ccccc1C2=O` (stereo unspecified)?
Nrf2 ARE act: 0%; Nrf2 block: 23µM*; PI4K2A block: 4; miR-21 reporter: 16%; A549 tox: inconclusive

What do the screens show for `O=C(Nc1ccc(OCc2ccccc2Cl)cc1)c1cccnc1`?
GALK inh: -4%; Nrf2 ARE act: -2%; Nrf2 block: 9.2µM*; PI4K2A block: -2; miR-21 reporter: 29%; A549 tox: 0%

What do the screens show for `C#CC1(O)C2C=C(OC)C(=O)C1C(c1ccccc1)C2C` (stereo unspecified)?
PI4K2A block: 4
